Among the data in the OligoGym collection are sensor-assay potency score (higher = more potent) values, retold here.
Further: reference of the scale not given here.

The target of one assay is DMKN. The assay is described as follows: pooled miR-30 sensor sort-seq; sequence = guide strand. The settings on record: shRNA.
TGTAATTGTAGTTCTGATCGGC showed a sensor-assay potency score (higher = more potent) of 0.784.
On the same count and under the same terms, with TTCCTCTCCGCTCTGCAGGGGG the figure was -0.64; with TTGTTGTTGTCACCATTGCTGC, -0.932.
In turn, TTTGCAGGGGTCTTGACTGAGT gave a sensor-assay potency score (higher = more potent) of -1.13.
As for TGACTGAGTACTTCCCACCATA, the sensor-assay potency score (higher = more potent) is -1.25.
TTGGATTTAAAATTCTTCCAGA: the sensor-assay potency score (higher = more potent) worked out at 0.603.
Same read-out and setting: next, TTGTAGTTCTGATCGGCTCTGC: 0.13.
On the same count and under the same terms, with TGCCTGTCTGCCAATCTCGTGC the figure was -0.915.

In a further assay the target is DMRT3. The assay is described as above. Conditions: shRNA.
In the case of TACTCTTTGCCACATCTGGGGA, the sensor-assay potency score (higher = more potent) was -0.96.
TTACTCTTTGCCACATCTGGGG: the sensor-assay potency score (higher = more potent) is -0.22.
Consider TACATTAACCTGACAAAGCTTA, for which the sensor-assay potency score (higher = more potent) is 0.0811.
On the same count and under the same terms, with TTTGACACAAATGGACACCCAT the figure was 0.206; with TTGCAACAGAACCACTTCCTTT, -0.544.
TAGACTCTCAGGTTCTGCGGAA gave a sensor-assay potency score (higher = more potent) of -0.423.
On the same count and under the same terms, with TACATTGACATTACACATGTTT the figure was -0.269; with TTTGTCACTGAAGACCTCTGTA, 0.155.
The sequence TTGTCTCTGAAAACTGTCCAAG came in with a sensor-assay potency score (higher = more potent) of -0.806.
The same measure, in the same setting: next, TTGACACAAATGGACACCCATC: -1.32; TTTTTTAACACTTCAAGCGGCG: -0.226.

The target in the next assay is DMRTC2. Described as above. The settings on record: shRNA.
Sequence TATCAGAGTTGAGTGTGTGCGG showed a sensor-assay potency score (higher = more potent) of -0.137.
The same measure, in the same setting: with TTGTGACACTCGCAAGCCTGGA the figure was -1.29; with TCAGAGTTGAGTGTGTGCGGGG, -0.0492; with TCAGTACTGGGTGAGATCCTGG, -0.163.
Regarding TAGCTGAAGAGGGTCTGGGGTG, the sensor-assay potency score (higher = more potent) is -1.25.
On the same count and under the same terms, next, ACACATTTGTGACACTCGCAAG: -1.72; ATATGCAGAGCAACAGAGGGGG: -0.319; TCTGAGGGACCAGATGTCCGGG: -1.06.
Same read-out and setting: next, TTTGTGACACTCGCAAGCCTGG: -0.968.
Same read-out and setting: next, TATGCAGAGCAACAGAGGGGGC: -1.35; ATTTGTGACACTCGCAAGCCTG: -0.869; TTCTGAAGTGGTTGGGAGCTTT: -0.576.

The target in a further assay is DMXL1. The assay is described as above. The settings on record: shRNA.
On to TTTTTCTGAACTTCCATCTGGA, for which the sensor-assay potency score (higher = more potent) came to 0.702.
Consider ATTACTTACACATTCTACTTTA, for which the sensor-assay potency score (higher = more potent) was -0.377.
The same measure, in the same setting: with TTTGTTTCTGAAAACACTGCTA the figure was 0.164.
On the same count and under the same terms, with TTTCTAAATAGTATCTACTTAA the figure was -0.599; with TAAGTTAAAAGCATTGTGCATT, -0.306.
Same read-out and setting: with TTTCTGAACTTCCATCTGGAGA the figure was -0.95; with TTCTACATTATACCAAACCTTC, -0.955.
Regarding TTCTATATCATCATCTACCCAA, the sensor-assay potency score (higher = more potent) was -0.207.
Same read-out and setting: next, TTCATTTTCATTTAGACTCAGA: -0.406.
